Source: PubChem BioAssay
Compounds with a hit are over-represented: about 3.4% of the library has one in this group of screens.
Mito fusion yeast – qHTS Assay for Small Molecule Inhibitors of Mitochondrial Division or Activators of Mitochondrial Fusion; Potency, µM (highest dose often 46.1 µM), usual class: activators; AID 485298, 2010; 320,000 tested, 0.23% active; S. cerevisiae fusion-defective mutant growth rescue, CellTiterGlo 48 h; note: nearly all actives have a fitted effect of over 45% in size
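Compounds are tested for their ability to restore growth of mitochondrial fusion-defective yeast strains at non-permissive 37C in YPEG medium over 48 hours. Viability is quantified by luciferase luminescence.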
PLK1 PBD block – qHTS for Inhibitors of PLK1-PDB (polo-like kinase 1 - polo-box domain): Primary Screen. Potency, µM, hits mostly inhibitors. Plk1 PBD binding of FITC phosphopeptide, fluorescence polarization. 360,000 tested, 2.8% active; note: series mostly up to about 57 µM; nearly all actives have a fitted effect of over 65% in size
Target sequence (P53350 whole entry, looked up, the tested form may be a part): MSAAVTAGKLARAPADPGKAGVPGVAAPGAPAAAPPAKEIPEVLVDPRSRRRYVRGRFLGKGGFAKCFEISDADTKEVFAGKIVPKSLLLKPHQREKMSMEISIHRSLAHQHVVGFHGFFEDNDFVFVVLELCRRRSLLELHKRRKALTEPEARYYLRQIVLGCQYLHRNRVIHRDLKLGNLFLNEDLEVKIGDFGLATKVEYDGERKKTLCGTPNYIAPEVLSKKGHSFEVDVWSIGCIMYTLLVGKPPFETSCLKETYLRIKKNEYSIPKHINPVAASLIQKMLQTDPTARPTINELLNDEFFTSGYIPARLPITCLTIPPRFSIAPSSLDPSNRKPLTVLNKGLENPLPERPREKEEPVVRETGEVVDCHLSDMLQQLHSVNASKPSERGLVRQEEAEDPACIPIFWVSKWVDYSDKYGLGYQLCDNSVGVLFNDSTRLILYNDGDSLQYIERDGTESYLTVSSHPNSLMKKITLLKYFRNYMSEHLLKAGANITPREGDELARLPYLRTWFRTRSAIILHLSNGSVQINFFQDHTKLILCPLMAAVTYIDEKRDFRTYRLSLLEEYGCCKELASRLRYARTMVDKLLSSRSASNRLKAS
KAT2A inh – qHTS Assay for Inhibitors of GCN5L2; GCN5L2 HAT assay, ThioGlo1 CoA-SH fluorescence; Potency, µM (series often up to 58.9 µM), actives largely listed as inhibitors; AID 504327, 2011; 390,000 tested, 0.21% active
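GCN5L2 (20 nM) in 50mM HEPES pH 7.5, 0.1mM EDTA, 0.01% Tween-20 preincubated 15 min with compounds at room temperature. Reaction started with H3(1-25) 75uM, acetyl-CoA 70uM, ThioGlo1 50uM; CoA-thiol fluorescence (Ex340/Em540) read at 0 and 20 min.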
VDR inh – Inhibitors of the vitamin D receptor (VDR): qHTS; Vitamin D3 receptor (Homo sapiens), P11473; VDR-SRC2-3 peptide fluorescence polarization, 2 h; Potency, µM, actives largely listed as inhibitors; 400,000 tested, 0.93% active; AID 504847, 2011
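Measured by FP: displacement of SRC2-3 coactivator peptide from VDR by library compounds, following a two-hour ambient incubation.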
GLS inh – qHTS for Inhibitors of Glutaminase (GLS) | GLS enzymatic activity, qHTS titration | Potency, µM (doses to about 45.5 µM), actives largely listed as inhibitors | Glutaminase kidney isoform, mitochondrial (Homo sapiens), O94925 | 410,000 tested, 0.21% active | AID 624170, 2012
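Read-out is an Amplex red fluorescence increase coupled through glutamate oxidase and HRP, measured before and after 30 min room-temperature incubation. hKGA is in 45 mM KH2PO4 (pH 8.2) with 0.02% Tween-20; glutamine added as 1mM solution.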
PKM2 act – qHTS Assay for Activators of Human Muscle isoform 2 Pyruvate Kinase; Pyruvate kinase PKM (Homo sapiens), P14618; purified PKM2, Kinase-Glo ATP luminescence, activation; response scale: 0% is enzyme alone, no compound; Potency, µM (doses to about 57.5 µM), usual class: activators; 260,000 tested, 0.34% active; note: nearly all actives have a fitted effect of over 55% in size
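Purified hPK-M2 (>95% pure) converted ADP (0.1 mM final) to ATP with 0.5 mM PEP in 50 mM imidazole pH7.2, KCl, MgCl2, Tween 20, BSA; 1 h at room temperature. ATP detected by Kinase-Glo luminescence.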
Each line names hits and unclear results; the compound was inactive in the other large screens; ! = not confirmed by another sample. Calls come from the whole dose curve; as a rule, active = well fitted curve in the direction sought with a large enough effect; inconclusive = small, poorly fitted or top-dose-only effect, or another doubt; inactive = no such curve, though single readings can be large; an effect the other way counts as inactive or inconclusive.

COC(=O)c1ccc(C(NC(=O)OCc2ccccc2)/C(C)=C/[C@@H](C)C(=O)NCCO)cc1 (stereo partly drawn)	none (no result: Mito fusion yeast, PLK1 PBD block, KAT2A inh, VDR inh, GLS inh)
COc1cc(Cl)cc(C(c2c(C(=O)O)[nH]c3ccccc23)c2c(C(=O)O)[nH]c3ccccc23)c1O	PLK1 PBD block 24µM, VDR inh inconclusive
S=C1NCN(Cc2cccnc2)CN1	none
CC(=O)N1c2ccc(S(=O)(=O)N3CCCCC3)cc2CC1C(=O)Nc1ccc(F)cc1C (stereo not drawn)	PLK1 PBD block 27µM, KAT2A inh inconclusive, VDR inh inconclusive (no result: PKM2 act)
COc1ccc(C(=Cc2ccccc2[N+](=O)[O-])C(=O)O)cc1	none (no result: Mito fusion yeast, KAT2A inh, PKM2 act)
COc1cccc(NC2=CC(c3ccc(C(C)C)cc3)N(c3cccc(OC)c3)C2=O)c1 (stereo not drawn)	VDR inh 20µM (no result: Mito fusion yeast, PLK1 PBD block, PKM2 act)
OC1(CN2CCOCC2)C2CN3CCN(C2)CC1(c1ccccc1)C3 (stereo not drawn)	PLK1 PBD block 21.2µM
CCN1C(=NCCc2c[nH]c3ccccc23)N[C@@H](c2ccccc2)C(C(=O)OC)=C1C	none (no result: PLK1 PBD block, VDR inh, GLS inh)
Cc1ccc2oc(=O)c(/C=C(\O)c3sc(C)nc3C)nc2c1	GLS inh inconclusive
COc1ccc(Cl)cc1-c1ccc(C(=O)O)s1	VDR inh inconclusive (no result: Mito fusion yeast, PLK1 PBD block, GLS inh, PKM2 act)
Cc1ccnc(OC(C(=O)O)C(OCc2ccccc2)(c2ccc(F)cc2)c2ccc(F)cc2)n1 (stereo not drawn)	PLK1 PBD block 27µM, VDR inh inconclusive
CN(CC(=O)Nc1ccccc1Br)C(=O)Cn1[nH]c(=O)c2ccccc2c1=O	none (no result: PKM2 act)
CCC1(c2ccccc2)NC(=O)N(CC(=O)Nc2ccc(OC)nc2)C1=O (stereo not drawn)	PLK1 PBD block 13.4µM
Cc1ccc2nc(SCc3cn4cccnc4n3)[nH]c2c1	PLK1 PBD block 27µM, VDR inh inconclusive
CC1=NN(c2ccccc2)C(=O)/C1=C/c1ccc(-c2ccc(C)c(C(=O)O)c2)o1	PLK1 PBD block 4.74µM, VDR inh inconclusive (no result: Mito fusion yeast, KAT2A inh, PKM2 act)
CC(C)(C)NC(=O)NC(=O)CN1CCN(Cc2ccccc2)CC1	PLK1 PBD block 29.9µM, GLS inh inconclusive
CN(Cc1ccccc1)C(=O)NC1CCCCC1	none
Cc1ccc(C(c2c(O)nc3n(c2=O)CCS3)c2c(O)nc3n(c2=O)CCS3)cc1	PLK1 PBD block 17µM, VDR inh 50µM
CC1=C(C(=O)OCCN(Cc2ccccc2)c2ccccc2)C(c2cccc([N+](=O)[O-])c2)C(P2(=O)OCC(C)(C)CO2)=C(C)N1 (stereo not drawn)	none (no result: Mito fusion yeast, PLK1 PBD block, KAT2A inh, VDR inh, PKM2 act)
CC1(C)Cc2c(c(N3CCCC3)[nH]c(=S)c2C#N)CO1	none (no result: PLK1 PBD block, VDR inh, GLS inh)
Cc1ccc([C@H]2C(C(=O)O)=CC[C@@H](c3ccc(C)cc3)N2S(=O)(=O)c2ccc(C)cc2)cc1	PLK1 PBD block inconclusive (no result: Mito fusion yeast, PKM2 act)
Cc1ccc(NC(=O)N(Cc2cn(C)c3ccccc23)C2CCCCC2)cc1C	none (no result: Mito fusion yeast, PLK1 PBD block, PKM2 act)
Cc1ccc(C(=O)Nc2ccc3oc(-c4cc(Br)ccc4Cl)nc3c2)cc1	none (no result: Mito fusion yeast, PLK1 PBD block, PKM2 act)
CC(=O)NC1=C(Nc2ccc(N(C)C)cc2)C(=O)c2ccccc2C1=O	VDR inh 50µM
CCNC(=O)/C(C#N)=C/c1c(N2CCN(c3ccc(OC)cc3)CC2)nc2c(C)cccn2c1=O	PLK1 PBD block 24µM, VDR inh inconclusive (no result: PKM2 act)
COc1ccccc1NC(=O)CSc1nc2n[nH]c(C)c2c(=N)n1-c1ccccc1Cl	Mito fusion yeast 22.4µM
Brc1ccc(-c2csc3ncnc(-n4nnc5ccccc54)c23)cc1	Mito fusion yeast 13µM
CC(N=Cc1cc([N+](=O)[O-])ccc1O)c1ccccc1 (stereo not drawn)	none
O=C(Nc1cc(Sc2ccccn2)cc([N+](=O)[O-])c1)c1cccc(Cl)c1	Mito fusion yeast 16µM
C=C/C(=C\C)C[C@@H](CC(=O)N[C@@H](CCC(=O)O)CC(=O)O)NC(=O)[C@@H]1CNCC[C@H]1NC(=O)C[C@@H](NC(=O)C[C@H](Cc1ccccc1)NC(=O)[C@@H]1CCCC[C@H]1N)C(C)C	none (no result: Mito fusion yeast, PLK1 PBD block, KAT2A inh, GLS inh, PKM2 act)
COc1ccccc1N1CCN(C(=O)c2ccc(N(C)S(=O)(=O)c3ccccc3)cc2)CC1	none
NCCS	PLK1 PBD block inconclusive, VDR inh 22.4µM
COCCCn1c(=O)c2sccc2n(Cc2ccccc2C)c1=O	none
Cc1ccc(-c2nnn(C(C)C(=O)N3c4ccccc4CCc4ccccc43)n2)cc1 (stereo not drawn)	Mito fusion yeast 14µM
COc1ccc(CCNS(=O)(=O)c2ccc3c(c2)CCCC3)cc1OC	none (no result: Mito fusion yeast, PKM2 act)
COc1ccccc1/C=C1\SC(=S)N(C(C(=O)O)c2ccccc2)C1=O (stereo not drawn)	PLK1 PBD block 23.8µM
COc1cc(C(=O)NS(=O)(=O)c2ccccc2C)ccc1Cc1cn(C)c2ccc(NC(=O)OC3CCCC3)cc12	KAT2A inh 7.08µM, VDR inh 50.1µM (no result: PLK1 PBD block, PKM2 act)
O=C(NC1CCCCCC1)C(=S)NCc1ccccc1	PLK1 PBD block 21µM, VDR inh inconclusive
COc1ccc(C2Nc3ccccc3C(=O)N2c2ccc(Cl)cc2)cc1COc1ccc(NC(C)=O)cc1 (stereo not drawn)	none (no result: Mito fusion yeast, PLK1 PBD block, KAT2A inh, GLS inh, PKM2 act)
CCCC1=Nc2cc(C(=O)N3CCCC3)ccc2Sc2ccc(C)cc21	PLK1 PBD block 27µM (no result: PKM2 act)
CSCCC(NC(=O)c1cccc(C)c1)C(=O)NCc1cccs1 (stereo not drawn)	none (no result: Mito fusion yeast, PKM2 act)
CCCSCCCNC(=O)C1CCCN(c2nn3cc(-c4ccc(OC)cc4)nc3s2)C1 (stereo not drawn)	none (no result: Mito fusion yeast, PLK1 PBD block, PKM2 act)
O=c1c(C(c2ccc(Br)cc2)c2c(O)nc3n(c2=O)CCS3)c(O)nc2n1CCS2	PLK1 PBD block 15µM, VDR inh inconclusive
c1cnc2nc(CSc3ncn[nH]3)cn2c1	none
COCC(=O)n1nc(NCc2ccc(OC)cc2)nc1NCc1ccc(OC)cc1	PLK1 PBD block 12µM, GLS inh inconclusive
